According to PubChem BioAssay:
Records with an inconclusive call do not appear. Calls of active or inactive are those of the source. Unless noted, cut-off not given; nearly all actives show AC50 up to about 26 µM.

Tests used:
[1] = viability loss in pontine glioma line – cell-based, SU-DIPG-XVII, MIPE5.0, CellTiter-Glo, qHTS, dose response (AID 1347060); details: CellTiter-Glo ATP luminescence;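 on AC50: cells exposed to compound for 48 hours before viability readout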
[2] = viability loss in pontine glioma line – cell-based, JHH-DIPG-1, MIPE4.0, CellTiter-Glo, qHTS, dose response (AID 1347062; cut-off not given, nearly all actives have AC50 up to about 27 µM;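 on AC50: cells exposed to compound for two days before readout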); details: JHH-DIPG-1 viability, CellTiter-Glo ATP luminescence
[3] = viability loss in pontine glioma line – cell-based, SU-DIPG-IV, MIPE4.0, CellTiter-Glo, qHTS, dose response (AID 1347063; cut-off not given, nearly all actives have AC50 up to about 30 µM;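 further: compound exposure lasted 48 hours before the viability readout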); details: CellTiter-Glo ATP luminescence
[4] = viability loss in pontine glioma line – cell-based, SU-DIPG-XXV, MIPE5.0, CellTiter-Glo, qHTS, dose response (AID 1347065); details: CellTiter-Glo ATP luminescence;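 further: cells exposed to compound for 48 hours before ATP readout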
[5] = JHH-DIPG-1 glioma cell viability, MIPE5.0 library, CellTiter-Glo luminescence, qHTS (AID 1347067); details: JHH-DIPG-1 glioma viability, CellTiter-Glo ATP luminescence;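 further: cells exposed to compound for 48 hours before readout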
[6] = viability loss with induced miR-34 in A549 – imaging, A549 dox-inducible miR-34, nuclei and caspase counts, primary screen (AID 1347080;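 active means compounds whose cell count with miR-34 switched on is under 0.7 times the count with it off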); details: A549 miR-34 inducible, Hoechst nuclei count, 48 h
[7] = growth inhibition of DIPG cells – cell-based, MIPE4.0 library, CellTiter-Glo luminescence, qHTS (AID 1347066; cut-off not given, nearly all actives have AC50 up to about 30 µM;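 further: cells exposed to compound for 48 hours before readout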); details: SU-DIPG-VI viability, CellTiter-Glo ATP luminescence
[8] = growth inhibition of DIPG cells – cell-based, MIPE5.0 library, qHTS (AID 1347068; cut-off not given, nearly all actives have IC50 up to about 30 µM;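 further: cells exposed to compound for 48 hours before viability readout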); details: SU-DIPG-XXV viability
[9] = MELAS cybrid and Rieske KO viability enhancers – cell-based, MELAS cybrids, Rieske KO mouse fibroblasts, CellTiter-Glo, primary screen (AID 1508586;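 active means mean z-score across replicates of 1.96 or higher in either the MELAS or the Rieske mutant cell line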;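 further: z relative to plate mean and SD of compound and empty wells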); details: low glucose
[10] = stronger effect = lower value, cell number ratio, induced over uninduced
[11] = measured here: relative caspase fold change +Dox/-Dox
[12] = measured here: total cells with miR-34 induction, stronger effect = lower value
[13] = measured here: total cells without miR-34 induction
[14] = MELAS cybrid survival, CellTiter-Glo 48 h, stronger effect = higher value
[15] = Rieske KO mouse fibroblast survival, CellTiter-Glo 72 h

Row | SMILES | outcome [1] | outcome [2] | outcome [3] | outcome [4] | outcome [5] | fold change [6, 10] | fold change [6, 11] | cell count [6, 12] | cell count [6, 13] | AC50 [1] | AC50 [2] | AC50 [3] | AC50 [4] | outcome [7] | AC50 [5] | IC50 [8] | z-score [9, 14] | z-score [9, 15]
1 | CCOC(=O)[C@H]1O[C@@H]1C(=O)N[C@@H](CC(C)C)C(=O)NCCC(C)C | inactive | inactive | inactive | inactive | inactive | 0.97 (inactive) | 0.856 | 4650 | 4800 |  |  |  |  |  |  |  |  | 
2 | O=C1NCCc2[nH]c(-c3ccncc3)cc21 |  |  |  |  |  | 1.04 (inactive) | 0.743 | 2250 | 2160 | 3.72 µM (active) | 3.32 µM (active) | 2.64 µM (active) | 2.09 µM (active) | inactive | 3.32 µM (active) | 5.25 µM (active) | 0.826 (inactive) | -3.11
3 | CNC(=O)Nc1ccc(-c2nc(N3CC4CCC(C3)O4)c3cnn(C4CCC5(CC4)OCCO5)c3n2)cc1 |  |  |  |  |  | 1.12 (inactive) | 0.588 | 3730 | 3320 | 0.742 µM (active) | 1.87 µM (active) | 0.0264 µM (active) | 0.332 µM (active) |  | 1.48 µM (active) | 1.86 µM (active) | 3.93 (active) | -1.7
